Key:
Test in all cases: DAPPL (digital affinity profiling via proximity ligation, sequencing); 10 mM Tris-HCl pH 7.5, 50 mM NaCl, 1 mM DTT, 4% glycerol, room temperature, 30 min; GST-TFs on glutathione beads, 16-mer random dsDNA library, 0.1% formaldehyde crosslink after washing; high values mean tight binding
Details in all cases: protein: recombinant; tags: N-terminal GST; dsDNA, one strand shown
ELK4 = biological target: T1, ELK4 (Homo sapiens, UniProt P28324-2 1-405)
T1 sequence: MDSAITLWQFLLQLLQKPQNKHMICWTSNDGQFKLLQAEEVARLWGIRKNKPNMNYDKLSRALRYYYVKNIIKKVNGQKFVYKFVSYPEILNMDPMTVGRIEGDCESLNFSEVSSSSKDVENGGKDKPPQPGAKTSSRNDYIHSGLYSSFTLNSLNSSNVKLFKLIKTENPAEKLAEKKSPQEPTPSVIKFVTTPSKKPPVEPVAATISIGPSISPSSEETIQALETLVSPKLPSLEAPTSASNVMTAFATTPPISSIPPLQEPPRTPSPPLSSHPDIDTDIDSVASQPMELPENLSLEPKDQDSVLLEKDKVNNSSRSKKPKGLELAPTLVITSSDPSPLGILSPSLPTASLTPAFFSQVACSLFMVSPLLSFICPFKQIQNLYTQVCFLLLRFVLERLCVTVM
Summary of the method: (§1)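 Sequencing on an Illumina NextSeq500 followed washing, crosslinking with 0.1% formaldehyde, proximity ligation (BsaI/T4 ligase, 1 h, 37 °C) and PCR amplification of pools that had been incubated for 30 min at room temperature with 200 nmole of a random double-stranded 16-mer DNA library in Tris/NaCl/DTT/glycerol buffer. Each pool held DNA-barcoded human transcription factors, expressed in yeast as GST fusions and captured on glutathione beads, plus a tag-only sample. Binding signal is a hexamer's read frequency for a factor divided by its frequency in the tag-only sample.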

ETV2 = biological target: T2, ETV2 (Homo sapiens, UniProt O00321 1-342)
T2 sequence: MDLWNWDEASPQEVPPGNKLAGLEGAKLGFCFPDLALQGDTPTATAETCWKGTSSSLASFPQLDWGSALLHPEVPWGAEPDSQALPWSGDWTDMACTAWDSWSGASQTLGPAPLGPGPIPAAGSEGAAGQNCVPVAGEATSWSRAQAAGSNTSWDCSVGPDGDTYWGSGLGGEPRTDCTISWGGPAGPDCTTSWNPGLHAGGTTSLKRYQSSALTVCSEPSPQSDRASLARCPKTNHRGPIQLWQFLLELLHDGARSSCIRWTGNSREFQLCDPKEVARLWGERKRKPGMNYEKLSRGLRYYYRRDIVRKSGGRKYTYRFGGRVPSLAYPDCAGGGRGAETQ
Summary of the method: as §1

CRX = CRX (Homo sapiens, UniProt O43186 1-299)
CRX, sequence (O43186 whole entry): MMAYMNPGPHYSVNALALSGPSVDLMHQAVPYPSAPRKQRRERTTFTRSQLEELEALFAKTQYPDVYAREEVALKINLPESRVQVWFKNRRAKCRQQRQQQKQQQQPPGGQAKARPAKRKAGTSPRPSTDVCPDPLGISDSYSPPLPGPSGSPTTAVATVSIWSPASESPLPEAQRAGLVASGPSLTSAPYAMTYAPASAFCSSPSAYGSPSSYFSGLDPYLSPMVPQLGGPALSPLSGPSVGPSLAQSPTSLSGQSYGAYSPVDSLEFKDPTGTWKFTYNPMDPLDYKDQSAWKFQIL
Summary of the method: as §1

ETV1 = ETV1 (Homo sapiens, UniProt P50549 1-477)
ETV1, sequence (P50549 whole entry): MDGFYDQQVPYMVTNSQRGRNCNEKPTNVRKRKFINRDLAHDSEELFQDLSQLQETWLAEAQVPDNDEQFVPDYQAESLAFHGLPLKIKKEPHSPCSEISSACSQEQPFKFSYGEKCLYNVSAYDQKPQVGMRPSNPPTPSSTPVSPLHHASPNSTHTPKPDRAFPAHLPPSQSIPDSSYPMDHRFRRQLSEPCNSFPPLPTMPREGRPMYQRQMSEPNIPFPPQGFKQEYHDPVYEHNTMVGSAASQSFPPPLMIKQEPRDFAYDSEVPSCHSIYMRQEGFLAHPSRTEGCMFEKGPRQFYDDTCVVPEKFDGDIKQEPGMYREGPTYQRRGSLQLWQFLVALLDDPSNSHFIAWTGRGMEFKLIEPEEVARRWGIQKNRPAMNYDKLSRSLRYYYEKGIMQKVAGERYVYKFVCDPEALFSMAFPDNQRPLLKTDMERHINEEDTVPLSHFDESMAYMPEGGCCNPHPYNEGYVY
Summary of the method: as §1

ERF = biological target: T3, ERF (Homo sapiens, UniProt P50548 1-548)
T3 sequence: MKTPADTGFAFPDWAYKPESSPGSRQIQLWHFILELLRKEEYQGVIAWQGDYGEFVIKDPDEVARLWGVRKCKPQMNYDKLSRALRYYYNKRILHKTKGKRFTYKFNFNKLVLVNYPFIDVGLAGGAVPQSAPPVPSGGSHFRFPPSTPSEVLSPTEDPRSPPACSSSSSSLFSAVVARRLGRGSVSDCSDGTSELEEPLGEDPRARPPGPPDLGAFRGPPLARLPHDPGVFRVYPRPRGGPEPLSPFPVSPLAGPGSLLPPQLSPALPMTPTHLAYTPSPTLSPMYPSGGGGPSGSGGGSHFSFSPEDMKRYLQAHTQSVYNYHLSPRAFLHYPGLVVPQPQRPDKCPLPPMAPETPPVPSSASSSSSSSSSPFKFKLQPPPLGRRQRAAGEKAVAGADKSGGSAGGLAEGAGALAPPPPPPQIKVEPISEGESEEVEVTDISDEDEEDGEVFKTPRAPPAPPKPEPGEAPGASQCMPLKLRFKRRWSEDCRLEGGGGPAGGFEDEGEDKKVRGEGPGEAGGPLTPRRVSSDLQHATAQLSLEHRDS
Summary of the method: as §1

ETV3L = biological target: T4, ETV3L (Homo sapiens, UniProt Q6ZN32 1-361)
T4 sequence: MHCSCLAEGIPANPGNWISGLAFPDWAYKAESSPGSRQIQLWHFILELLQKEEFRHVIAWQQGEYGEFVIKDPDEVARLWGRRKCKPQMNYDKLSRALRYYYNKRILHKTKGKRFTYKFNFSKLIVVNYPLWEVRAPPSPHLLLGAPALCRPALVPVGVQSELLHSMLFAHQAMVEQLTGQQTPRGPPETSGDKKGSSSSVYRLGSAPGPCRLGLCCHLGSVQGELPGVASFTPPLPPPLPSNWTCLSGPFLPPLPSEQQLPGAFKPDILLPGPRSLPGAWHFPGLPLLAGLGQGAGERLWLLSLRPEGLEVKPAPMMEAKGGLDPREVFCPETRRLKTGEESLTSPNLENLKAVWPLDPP
Summary of the method: as §1

ETS2 = biological target: T5, ETS2 (Homo sapiens, UniProt P15036 1-469)
T5 sequence: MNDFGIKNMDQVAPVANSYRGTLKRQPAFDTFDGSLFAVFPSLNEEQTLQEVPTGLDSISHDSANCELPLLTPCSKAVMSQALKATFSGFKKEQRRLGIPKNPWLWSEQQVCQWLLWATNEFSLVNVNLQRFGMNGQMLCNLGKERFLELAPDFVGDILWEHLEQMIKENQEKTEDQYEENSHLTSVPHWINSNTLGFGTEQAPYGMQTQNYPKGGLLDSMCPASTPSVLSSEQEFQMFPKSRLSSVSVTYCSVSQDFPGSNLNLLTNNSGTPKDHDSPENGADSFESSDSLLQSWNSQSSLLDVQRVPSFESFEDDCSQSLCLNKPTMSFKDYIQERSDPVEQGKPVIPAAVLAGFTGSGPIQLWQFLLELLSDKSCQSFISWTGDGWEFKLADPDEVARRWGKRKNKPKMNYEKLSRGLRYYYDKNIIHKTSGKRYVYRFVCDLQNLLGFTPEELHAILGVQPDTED
Summary of the method: as §1

ETV7 = biological target: T6, ETV7 (Homo sapiens, UniProt Q9Y603 1-341)
T6 sequence: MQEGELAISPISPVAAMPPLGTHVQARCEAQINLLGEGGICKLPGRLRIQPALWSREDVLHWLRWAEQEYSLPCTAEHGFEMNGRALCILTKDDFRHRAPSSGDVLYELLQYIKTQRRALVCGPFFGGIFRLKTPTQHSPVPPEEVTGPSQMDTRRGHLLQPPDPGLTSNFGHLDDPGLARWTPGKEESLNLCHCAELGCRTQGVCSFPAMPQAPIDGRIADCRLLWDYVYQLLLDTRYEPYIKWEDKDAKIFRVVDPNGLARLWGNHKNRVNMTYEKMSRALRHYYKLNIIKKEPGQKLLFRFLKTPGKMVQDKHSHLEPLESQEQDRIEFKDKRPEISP
Summary of the method: as §1

ETV3 = biological target: T7, ETV3 (Homo sapiens, UniProt P41162-2 1-143)
T7 sequence: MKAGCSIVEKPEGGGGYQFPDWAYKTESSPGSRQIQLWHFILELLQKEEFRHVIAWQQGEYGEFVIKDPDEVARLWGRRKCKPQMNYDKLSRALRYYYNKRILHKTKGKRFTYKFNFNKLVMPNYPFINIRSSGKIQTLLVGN
Summary of the method: as §1

ETV6 = ETV6 (Homo sapiens, UniProt P41212 1-452)
ETV6, sequence (P41212 whole entry): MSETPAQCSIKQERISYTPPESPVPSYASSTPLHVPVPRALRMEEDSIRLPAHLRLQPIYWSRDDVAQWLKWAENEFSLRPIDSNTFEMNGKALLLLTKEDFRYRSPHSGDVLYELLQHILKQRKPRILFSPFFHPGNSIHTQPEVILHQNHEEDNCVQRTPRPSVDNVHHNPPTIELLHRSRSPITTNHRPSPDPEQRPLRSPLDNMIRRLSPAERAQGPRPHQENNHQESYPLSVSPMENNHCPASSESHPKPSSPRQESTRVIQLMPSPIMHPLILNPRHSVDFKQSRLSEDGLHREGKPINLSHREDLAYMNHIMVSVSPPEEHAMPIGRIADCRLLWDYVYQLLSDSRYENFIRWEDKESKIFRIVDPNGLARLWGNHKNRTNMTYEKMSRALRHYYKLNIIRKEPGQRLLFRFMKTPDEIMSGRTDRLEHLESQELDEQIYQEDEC
Summary of the method: as §1

Which binding signal (ELK4) does the source give for TCAGCT here?
Its binding signal is 1.14 fold enrichment (6-mer frequency, TF over GST control).

What about the binding signal (ETV2) of the same sequence?
The binding signal was 1.11 fold enrichment (6-mer frequency, TF over GST control).

And the binding signal (CRX)?
Its binding signal is 1.39 fold enrichment (6-mer frequency, TF over GST control).

What about the binding signal (ETV1) of the same sequence?
Its binding signal is 1.14 fold enrichment (6-mer frequency, TF over GST control).

What about the binding signal (ERF) of the same sequence?
Its binding signal is 1.09 fold enrichment (6-mer frequency, TF over GST control).

And the binding signal (ETV3L)?
The binding signal was 1.09 fold enrichment (6-mer frequency, TF over GST control).

What about the binding signal (ETS2) of the same sequence?
The binding signal was 1.14 fold enrichment (6-mer frequency, TF over GST control).

What about the binding signal (ETV7) of the same sequence?
Its binding signal is 1.01 fold enrichment (6-mer frequency, TF over GST control).

What about the binding signal (ETV3) of the same sequence?
The binding signal was 1.05 fold enrichment (6-mer frequency, TF over GST control).

And the binding signal (ETV6)?
Its binding signal is 1.04 fold enrichment (6-mer frequency, TF over GST control).

— article PMC7862700, “An all-to-all approach to the identification of sequence-specific readers for epigenetic DNA modifications on cytosine”
